The full ranking holds about 1,900 compounds; the median of “excess over highest single agent (ExcessHSA) synergy score, 6x6 matrix” is about -83, and the lowest 2% start at about -370. This is one part of a sample in which the lowest values are shown more often than they occur.

This test has as its system NCI-H446. Description: excess over highest single agent (ExcessHSA) synergy score, 6x6 matrix; higher = less synergy (more negative = stronger synergy). The settings on record: 72 h; CellTiter-Glo viability. On the technique in general: Cellular ATP, detected with luciferase, serves as a proxy for viable cell number.
On to `Cc1ccccc1C(C(=O)NC1CCCCC1)N(C(=O)CNc1ccc(C#N)cc1)c1cccc(F)c1` (stereo unspecified) + Cc1sc2c(c1C)C(c1ccc(Cl)cc1)=N[C@@H](CC(=O)OC(C)(C)C)c1nnc(C)n1-2 [NCGC00250412-19], for which the “excess over highest single agent” value was -209.
The value for `O=C(O)C(=O)O.[NH-]C1CCCCC1[NH-].[Pt+2]` (stereo unspecified) + Cc1sc2c(c1C)C(c1ccc(Cl)cc1)=N[C@@H](CC(=O)OC(C)(C)C)c1nnc(C)n1-2 [NCGC00250412-19] was -135.
As for `CC(C)(N)C(=O)N[C@H](COCc1ccccc1)C(=O)N1CCC2(CC1)CN(S(C)(=O)=O)c1ccccc12` + Cc1sc2c(c1C)C(c1ccc(Cl)cc1)=N[C@@H](CC(=O)OC(C)(C)C)c1nnc(C)n1-2 [NCGC00250412-19], the “excess over highest single agent” value was -36.
Then `CC(C)CC(=O)Nc1n[nH]c2c1CN(C(=O)C1CCN(C)CC1)C2(C)C` + Cc1sc2c(c1C)C(c1ccc(Cl)cc1)=N[C@@H](CC(=O)OC(C)(C)C)c1nnc(C)n1-2 [NCGC00250412-19], with -619.
The value for `COc1cc(Oc2ccnc3cc(OC)c(OC)cc23)ccc1NC(=O)NC(C)c1nccs1` (stereo unspecified) + Cc1sc2c(c1C)C(c1ccc(Cl)cc1)=N[C@@H](CC(=O)OC(C)(C)C)c1nnc(C)n1-2 [NCGC00250412-19] was -83.5.
Consider `COc1ccc2[nH]c([S+]([O-])Cc3ncc(C)c(OC)c3C)nc2c1` (stereo unspecified) + Cc1sc2c(c1C)C(c1ccc(Cl)cc1)=N[C@@H](CC(=O)OC(C)(C)C)c1nnc(C)n1-2 [NCGC00250412-19], for which the “excess over highest single agent” value turned out to be 45.9.
The value for `COc1c(C)cnc(Cn2cnc3c(Cl)nc(N)nc32)c1C` + Cc1sc2c(c1C)C(c1ccc(Cl)cc1)=N[C@@H](CC(=O)OC(C)(C)C)c1nnc(C)n1-2 [NCGC00250412-19] was -371.
The value for `COc1ccc2cc(-c3nc(-c4ccc([S+](C)[O-])cc4)[nH]c3-c3ccncc3)ccc2c1` (stereo unspecified) + Cc1sc2c(c1C)C(c1ccc(Cl)cc1)=N[C@@H](CC(=O)OC(C)(C)C)c1nnc(C)n1-2 [NCGC00250412-19] was -100; that for `CCN(CC)CCOc1ccc(Nc2ncc3cc(-c4c(Cl)cccc4Cl)c(=O)n(C)c3n2)cc1` + Cc1sc2c(c1C)C(c1ccc(Cl)cc1)=N[C@@H](CC(=O)OC(C)(C)C)c1nnc(C)n1-2 [NCGC00250412-19] was -126; that for `CC(C)(O)CCc1ccc(OCc2cc(-c3cccc(OC(F)F)c3)c3ncccc3c2)cc1` + Cc1sc2c(c1C)C(c1ccc(Cl)cc1)=N[C@@H](CC(=O)OC(C)(C)C)c1nnc(C)n1-2 [NCGC00250412-19] was 48.5.
The value for `COc1nccc(-c2c(-c3ccc(F)cc3)ncn2C2CCNCC2)n1` + Cc1sc2c(c1C)C(c1ccc(Cl)cc1)=N[C@@H](CC(=O)OC(C)(C)C)c1nnc(C)n1-2 [NCGC00250412-19] was -55.9; that for `COc1cccc2c1[C@]13CCN(CC4CC4)[C@H](C2)[C@]1(OC)CCC(=O)C3` + Cc1sc2c(c1C)C(c1ccc(Cl)cc1)=N[C@@H](CC(=O)OC(C)(C)C)c1nnc(C)n1-2 [NCGC00250412-19] was -55.
For `CO[C@@H]1[C@H](N(C)C(=O)c2ccccc2)C[C@H]2O[C@]1(C)n1c3ccccc3c3c4c(c5c6ccccc6n2c5c31)C(=O)NC4=O` + Cc1sc2c(c1C)C(c1ccc(Cl)cc1)=N[C@@H](CC(=O)OC(C)(C)C)c1nnc(C)n1-2 [NCGC00250412-19], the “excess over highest single agent” value was -113.
`CN[C@@H]1C[C@H]2O[C@@](C)([C@@H]1OC)n1c3ccccc3c3c4c(c5c6ccccc6n2c5c31)C(=O)N[C@H]4O` + Cc1sc2c(c1C)C(c1ccc(Cl)cc1)=N[C@@H](CC(=O)OC(C)(C)C)c1nnc(C)n1-2 [NCGC00250412-19]: the “excess over highest single agent” value was -378.
On to `CO[C@@H]1[C@H](N(C)C(=O)c2ccccc2)C[C@H]2O[C@]1(C)n1c3ccccc3c3c4c(c5c6ccccc6n2c5c31)C(=O)NC4` + Cc1sc2c(c1C)C(c1ccc(Cl)cc1)=N[C@@H](CC(=O)OC(C)(C)C)c1nnc(C)n1-2 [NCGC00250412-19], for which the “excess over highest single agent” value was -207.
The value for `CCn1c(C(=O)N(C2CC2)C2CC2)cc2c3c(ncn3C)c(Nc3cc(C)n(C)n3)nc21` + Cc1sc2c(c1C)C(c1ccc(Cl)cc1)=N[C@@H](CC(=O)OC(C)(C)C)c1nnc(C)n1-2 [NCGC00250412-19] was 76.1; that for `N#C/C(=C(/N)Sc1ccc(N)cc1)c1ccccc1C(F)(F)F` + Cc1sc2c(c1C)C(c1ccc(Cl)cc1)=N[C@@H](CC(=O)OC(C)(C)C)c1nnc(C)n1-2 [NCGC00250412-19] was -146; that for `CCc1ccc(C(=O)Nc2cc(CN3CCN(C)CC3)cc(C(F)(F)F)c2)cc1C#Cc1cnc2ccnn2c1` + Cc1sc2c(c1C)C(c1ccc(Cl)cc1)=N[C@@H](CC(=O)OC(C)(C)C)c1nnc(C)n1-2 [NCGC00250412-19] was -7.02.
The value for `O=C(NCc1ccccc1)[C@H](Cc1ccccc1)NC(=O)[C@H]1O[C@@H]1C(=O)NCCc1ccc(O)cc1` + Cc1sc2c(c1C)C(c1ccc(Cl)cc1)=N[C@@H](CC(=O)OC(C)(C)C)c1nnc(C)n1-2 [NCGC00250412-19] was -10.6.
`CCN1CCN(C(=O)Cc2ccc(Nc3ncc(F)c(Nc4ccc(C(=O)Nc5ccccc5Cl)cc4)n3)cc2)CC1` + Cc1sc2c(c1C)C(c1ccc(Cl)cc1)=N[C@@H](CC(=O)OC(C)(C)C)c1nnc(C)n1-2 [NCGC00250412-19]: the “excess over highest single agent” value is -388.
Then `O=C(O)c1ccc(Nc2ncc3c(n2)-c2ccc(Cl)cc2C(c2c(F)cccc2F)=NC3)cc1` + Cc1sc2c(c1C)C(c1ccc(Cl)cc1)=N[C@@H](CC(=O)OC(C)(C)C)c1nnc(C)n1-2 [NCGC00250412-19], with -157.
For `Cc1ccc(NC(=O)c2ccc(CN3CCN(C)CC3)cc2)cc1Nc1nccc(-c2cccnc2)n1` + Cc1sc2c(c1C)C(c1ccc(Cl)cc1)=N[C@@H](CC(=O)OC(C)(C)C)c1nnc(C)n1-2 [NCGC00250412-19], the “excess over highest single agent” value was -176.
The value for `OC[C@@H](O)[C@@H](O)[C@@H](O)CO` + Cc1sc2c(c1C)C(c1ccc(Cl)cc1)=N[C@@H](CC(=O)OC(C)(C)C)c1nnc(C)n1-2 [NCGC00250412-19] was -189.
On to `CC(C)Oc1cc(Nc2nc(N[C@@H](C)c3ccc(F)cn3)ncc2Cl)n[nH]1` + Cc1sc2c(c1C)C(c1ccc(Cl)cc1)=N[C@@H](CC(=O)OC(C)(C)C)c1nnc(C)n1-2 [NCGC00250412-19], for which the “excess over highest single agent” value was -396.
Then `Cc1cc(Nc2nc(N[C@@H](C)c3ncc(F)cn3)ncc2Cl)[nH]n1` + Cc1sc2c(c1C)C(c1ccc(Cl)cc1)=N[C@@H](CC(=O)OC(C)(C)C)c1nnc(C)n1-2 [NCGC00250412-19], with -46; and `Cc1cc(Nc2nc(N[C@@H](C)c3ccc(F)cc3)c(C#N)cc2F)n[nH]1` + Cc1sc2c(c1C)C(c1ccc(Cl)cc1)=N[C@@H](CC(=O)OC(C)(C)C)c1nnc(C)n1-2 [NCGC00250412-19], with -209.

The values above are taken from the supplement of paper PMC10077471.
